Unmarked numbers belong to inactive results.
These compounds were tested against T1, VCPIP1 (UniProt Q96JH7) (assay: log2 ratio of Biotin-Ahx-Ub-VS probe labelling (fragment/DMSO); higher = less target engagement (more negative = stronger competition), active = hit call of the paper (q ≤ 0.05, log2 ratio ≤ -1)). Settings: compound concentration: 200 uM; treatment time: 3 h.
T1 sequence (whole entry): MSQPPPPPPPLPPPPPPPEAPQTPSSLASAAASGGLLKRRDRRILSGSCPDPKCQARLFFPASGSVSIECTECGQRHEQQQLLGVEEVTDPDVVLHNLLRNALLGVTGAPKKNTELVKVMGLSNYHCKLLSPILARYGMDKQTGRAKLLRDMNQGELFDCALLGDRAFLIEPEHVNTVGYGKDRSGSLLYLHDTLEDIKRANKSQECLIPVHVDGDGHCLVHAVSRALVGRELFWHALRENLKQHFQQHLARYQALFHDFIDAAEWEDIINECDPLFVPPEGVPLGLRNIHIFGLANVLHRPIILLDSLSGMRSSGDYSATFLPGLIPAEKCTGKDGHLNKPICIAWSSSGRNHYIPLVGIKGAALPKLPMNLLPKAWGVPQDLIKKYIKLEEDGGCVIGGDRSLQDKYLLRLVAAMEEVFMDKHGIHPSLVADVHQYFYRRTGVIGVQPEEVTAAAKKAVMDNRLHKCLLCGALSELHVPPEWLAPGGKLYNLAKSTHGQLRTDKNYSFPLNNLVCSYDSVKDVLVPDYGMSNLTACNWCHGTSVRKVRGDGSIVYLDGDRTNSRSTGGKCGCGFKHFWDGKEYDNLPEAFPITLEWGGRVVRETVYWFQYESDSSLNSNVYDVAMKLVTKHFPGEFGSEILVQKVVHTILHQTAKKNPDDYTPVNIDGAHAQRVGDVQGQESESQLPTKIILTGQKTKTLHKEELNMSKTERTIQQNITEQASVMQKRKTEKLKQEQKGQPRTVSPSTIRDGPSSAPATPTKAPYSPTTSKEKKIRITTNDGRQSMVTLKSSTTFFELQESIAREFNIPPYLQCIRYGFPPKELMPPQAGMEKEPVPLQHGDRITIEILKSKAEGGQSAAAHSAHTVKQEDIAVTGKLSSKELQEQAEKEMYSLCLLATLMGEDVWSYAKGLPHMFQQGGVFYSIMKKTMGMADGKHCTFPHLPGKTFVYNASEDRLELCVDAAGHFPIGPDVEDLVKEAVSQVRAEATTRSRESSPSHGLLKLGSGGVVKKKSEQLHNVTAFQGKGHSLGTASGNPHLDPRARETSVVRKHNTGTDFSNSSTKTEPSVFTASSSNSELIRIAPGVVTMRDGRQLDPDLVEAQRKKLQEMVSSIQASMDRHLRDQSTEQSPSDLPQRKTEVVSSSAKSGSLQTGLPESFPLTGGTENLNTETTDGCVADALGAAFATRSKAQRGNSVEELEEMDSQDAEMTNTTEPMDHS
Method: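 Competitive ABPP in HEK293T cell lysate. Lysates were treated with each chloroacetamide fragment at 200 µM for 3 h, then with Biotin-Ahx-Ub-VS (0.5 µM, 1 h), NeutrAvidin-enriched and analysed by diaPASEF LC-MS/MS. Protein LFQ was median-normalised; average log2 ratio is fragment/DMSO from an unpaired t-test (n=3 treated, n=44 DMSO). Hits: q ≤ 0.05, log2 ratio ≤ -1, unique peptides ≥ 2.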

| Compound | log2 ratio of Biotin-Ahx-Ub-VS probe labelling |
| --- | --- |
| Cl.O=C(CCl)N1CCc2ncncc2C1 | -0.0226 |
| Cc1ccc(CN(CCO)C(=O)CCl)cc1 | -0.862 |
| O=C(CCl)NCc1cccc(F)c1 | -1.16 (active) |
| COc1ccc(-c2csc(NC(=O)CCl)n2)cc1 | -1.46 (active) |
| O=C(CCl)Nc1ccc(N2CCCC2=O)cc1 | -1.2 (active) |
| O=C(CCl)N[C@H]1CC[C@@H](CO)CC1 | -1.4 (active) |
| C[C@@H](NC(=O)CCl)c1cccc(C#N)c1 | -0.466 |
